Assay [1] can be described thus: NCI Yeast Anticancer Drug Screen. Data for the rad50 strain (AID 155).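 Further: 0% = growth of vehicle-only cultures of the same strain.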 Particulars: S. cerevisiae rad50 strain growth inhibition; at 50.0 µM; active compounds read high. A digest of the protocol: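 Inhibition values express reduced yeast growth in compound-treated cultures relative to vehicle-treated controls.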
A short description of assay [2]: NCI Yeast Anticancer Drug Screen. Data for the mec2-1 strain (AID 157). Particulars: S. cerevisiae mec2-1 strain, at 50.0 µM, active compounds read high. The method in brief:
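Compounds were applied to mec2-1 yeast cells. Their growth was then compared with that of vehicle-treated cultures to give growth inhibition.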

Assay [3] in a line: NCI Yeast Anticancer Drug Screen. Data for the sgs1 mgt1 strain (AID 161).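 Further: 0% = growth of cultures given vehicle only.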 As to conditions: S. cerevisiae sgs1 mgt1 strain, at 50.0 µM, active compounds read high. The method in brief:
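Percent growth inhibition was derived by comparing compound-exposed mutant yeast with vehicle-exposed cultures. The strain carries alterations in DNA damage repair.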

Assay [4] can be described thus: NCI Yeast Anticancer Drug Screen. Data for the cln2 rad14 strain (AID 165).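 Further: 0% = growth equal to vehicle treated cultures.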 As to conditions: S. cerevisiae cln2 rad14 strain, at 50.0 µM, active compounds read high. The method in brief:
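Strain: cln2 rad14 yeast, altered in cell cycle control and DNA damage repair. Read-out: growth inhibition vs vehicle.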

The nature of assay [5]: NCI Yeast Anticancer Drug Screen. Data for the bub3 strain (AID 167). Particulars: S. cerevisiae bub3 mutant strain, at 50.0 µM, active compounds read high. A digest of the protocol:
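Steps: expose the mutant yeast strain to compound; grow alongside vehicle-treated cultures; measure growth; express inhibition against the vehicle cultures.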

A short description of assay [6]: NCI Yeast Anticancer Drug Screen. Data for the mlh1 rad18 strain (AID 175). As to conditions: S. cerevisiae mlh1 rad18 strain growth inhibition; at 50.0 µM; active compounds read high. A digest of the protocol: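 A repair-deficient yeast strain is exposed to test compound, and growth is scored relative to vehicle-treated controls.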

About 79,000 compounds went through this panel and 15% of them were active in at least one assay; those are over-represented in the sample as a whole. Values without a mark were called inactive. The source made the active and inactive calls. No stated cut-off is given here; in the data, active means growth inhibition above about 70%; inactive means the rest.

With `C[N+](C)(C)/N=C(/c1ccccc1)C1CCCCC1`, the growth inhibition in assay [1] was -20.2%; in assay [2], -2.1%; in assay [3] it was -4.35%; in assay [4] it was -43.5%; in assay [5] it was 0.4%; in assay [6], 7.7%.

Take `O=C(CBr)c1ccc(S(=O)(=O)c2ccccc2)cc1`: the growth inhibition is 67.3% in assay [1]; 92.7% (active) in assay [2]; 85% (active) in assay [3]; 27.9% in assay [4]; 72.2% (active) in assay [5]; 78.3% (active) in assay [6].

Consider `CSCCNC(=O)CS(=O)(=O)c1ccc(C)cc1`, for which the growth inhibition was 3.35% in assay [1]; -11.4% in assay [2]; 5.25% in assay [3]; 20.2% in assay [4]; 7.95% in assay [5]; 17.4% in assay [6].

Take `O=C1CCC2CCC(=O)N12`: the growth inhibition in assay [1] is 1.25%; in assay [2] it was -2.2%; in assay [3], -10.3%; in assay [4], 2.1%; in assay [5] it was -11.2%; in assay [6], 5.65%.

Turning to `CCOC(=O)c1c(C)c2c(n1C)CC/C(=C\N1CCN(c3ccccc3)CC1)C2=O`, the growth inhibition in assay [1] is 0.6%; in assay [2] it was -1.55%; in assay [3] it was -19.5%; in assay [4] it was -14.8%; in assay [5], 2.25%; in assay [6], 18.3%.

Turning to `COC(=O)C(=O)C1CCc2c(ccc3c2CCCC3)C1` (stereo not given), the growth inhibition in assay [1] was 0.8%; in assay [2], 17.4%; in assay [3] it was 22.9%; in assay [4], -8.8%; in assay [5] it was 8.2%; in assay [6], 10.2%.

As to `CCCCCCCCCCCCn1[nH]c(C)c(C(=S)SCCCCCCCC)c1=O`, the growth inhibition was -7.2% in assay [1]; 1.05% in assay [2]; -0.9% in assay [3]; 1.45% in assay [4]; 3% in assay [5]; 7.3% in assay [6].

On to `CC1CSC(C)(C)C(=O)N1` (stereo not given), for which the growth inhibition in assay [1] is 16.2%; in assay [2] it was 14.8%; in assay [3], 2.35%; in assay [4] it was -26.8%; in assay [5], 13.8%; in assay [6], 19.9%.

Take `C1CC2(C34CCC(CC3)C4)CCC1C2`: the growth inhibition in assay [1] was -5.15%; in assay [2] it was 1.45%; in assay [3], 14.2%; in assay [4], 7.55%; in assay [5], 7.1%; in assay [6] it was -2.6%.

In the case of `O=C1C(O)=C(c2ccccc2)C12CSC1(CS2)C(=O)C(O)=C1c1ccccc1` (stereo not given), the growth inhibition in assay [1] is 4.45%; in assay [2] it was -1.55%; in assay [3], -12.9%; in assay [4], 5.4%; in assay [5], 6.05%; in assay [6], 17.3%.

Take `CC(C)C(=O)Nc1cccc([N+](=O)[O-])c1`: the growth inhibition was -2.1% in assay [1]; -8.75% in assay [2]; 6.75% in assay [3]; -24.6% in assay [4]; -6.85% in assay [5]; -7.6% in assay [6].

With `O=C(NNC(=S)Nc1ccc(Cl)cc1)C12CC3CC(CC(C3)C1)C2`, the growth inhibition in assay [1] is -9.4%; in assay [2], 6.15%; in assay [3], -4.15%; in assay [4], 17.4%; in assay [5] it was 30.8%; in assay [6] it was 8.7%.

Consider `CC(C(=O)O)C(NC(=O)c1ccccc1)C(=O)O` (stereo not given), for which the growth inhibition in assay [1] was 11.5%; in assay [2], 5.35%; in assay [3], 0.2%; in assay [4] it was 16%; in assay [5] it was 4.4%; in assay [6] it was 13.4%.

In the case of `CC(O)CN1c2ccccc2Sc2ccccc21` (stereo not given), the growth inhibition was -17.4% in assay [1]; -13.7% in assay [2]; -13.2% in assay [3]; -18.2% in assay [4]; -13.8% in assay [5]; 7.55% in assay [6].

As for `O=C1NC(c2cccc3ccccc23)Nc2ccccc21` (stereo not given), the growth inhibition in assay [1] is 3.05%; in assay [2], -14.8%; in assay [3], 9.2%; in assay [4], -6.6%; in assay [5] it was 0.85%; in assay [6], 0.8%.

For the compound `CCCCCCCCCCCOC(=O)CCl`, the growth inhibition was 1.4% in assay [1]; -13% in assay [2]; -16.9% in assay [3]; -12.3% in assay [4]; -12.8% in assay [5]; -7.4% in assay [6].

For the compound `O=C(O)CCC(C(=O)O)N1C(=O)C2C3CCC(C3)C2C1=O` (stereo not given), the growth inhibition in assay [1] was -26%; in assay [2], -33.9%; in assay [3], -36.2%; in assay [4] it was -16%; in assay [5], -24.9%; in assay [6], -5.45%.

`O=C(O)C#Cc1cccnc1`: the growth inhibition in assay [1] was -10.9%; in assay [2] it was -14%; in assay [3], 0.75%; in assay [4], 6%; in assay [5], -3.4%; in assay [6], -16.9%.

Take `Fc1ccc(CC(F)F)cc1`: the growth inhibition is -2.55% in assay [1]; -6.2% in assay [2]; 14.4% in assay [3]; 4.6% in assay [4]; -23.6% in assay [5]; 3.25% in assay [6].

With `CSC1C(=O)Nc2ccccc21` (stereo not given), the growth inhibition is -8.5% in assay [1]; -17.6% in assay [2]; 4.1% in assay [3]; -13.1% in assay [4]; -34.5% in assay [5]; -3% in assay [6].

(Values after PubChem BioAssay (NCI).)
